FLuc counter: qHTS profiling assay for firefly luciferase inhibitor/activator using purifed enzyme and Km concentrations of substrates (counterscreen for miR-21 project); Luciferin 4-monooxygenase (Photinus pyralis), P08659; purified FLuc, Km substrates, luminescence inhibition; Potency, µM (top dose mostly 57.5 µM), for the others: at the highest dose activity change, negative = inhibition, actives largely listed as inhibitors; 6.9% of 360,000 active; AID 588342, 2011;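 note: plate controls were vehicle for no effect and reference inhibitor for full effect; nearly all actives have a fitted effect of over 55% in size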
Target sequence (P08659 whole entry, looked up): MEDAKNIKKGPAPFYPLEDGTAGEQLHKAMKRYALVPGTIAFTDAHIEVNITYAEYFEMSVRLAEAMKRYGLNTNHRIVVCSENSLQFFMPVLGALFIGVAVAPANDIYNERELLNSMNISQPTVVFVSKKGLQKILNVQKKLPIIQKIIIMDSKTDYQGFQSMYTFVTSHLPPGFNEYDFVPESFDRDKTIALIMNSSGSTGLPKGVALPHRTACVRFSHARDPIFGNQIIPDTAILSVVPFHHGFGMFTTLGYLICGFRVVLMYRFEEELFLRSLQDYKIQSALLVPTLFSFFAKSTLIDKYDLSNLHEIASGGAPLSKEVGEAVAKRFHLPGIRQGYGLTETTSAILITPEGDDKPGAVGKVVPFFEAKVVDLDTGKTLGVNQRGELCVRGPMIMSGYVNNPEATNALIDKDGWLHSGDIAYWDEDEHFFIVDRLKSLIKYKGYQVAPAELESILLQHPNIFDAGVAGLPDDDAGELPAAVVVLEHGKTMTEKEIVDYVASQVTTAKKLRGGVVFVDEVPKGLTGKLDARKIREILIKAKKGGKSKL
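Biochemical qHTS of compounds, final roughly 60 µM downward over six points, against 10 nM purified firefly luciferase using Km concentrations of substrates (10 uM D-luciferin, 10 uM ATP) in Tris acetate pH 7.5 buffer; luminescence output.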
SMN2 splice up: qHTS Assay for Enhancers of SMN2 Splice Variant Expression; HEK293 SMN2-luciferase splicing reporter, luminescence, 30-36 h; Potency, µM (titrated, usually from 46.1 µM), inactives show top-dose activity change, positive = activation, usual class: activators; 2.8% of 210,000 active; note: % of control where 0% means no effect; nearly all actives have a fitted effect of over 55% in size
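qHTS luciferase splicing reporter: luminescence rises when SMN2 exon 7 is included in transfected HEK293 cells. Compound exposure lasted 30-36 h at 37C, with 4.5 mM final sodium butyrate as control, followed by a ONE-Glo read.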
ELG1 DNA repair: qHTS screen for small molecules that inhibit ELG1-dependent DNA repair in human embryonic kidney (HEK293T) cells expressing luciferase-tagged ELG1; HEK293T ELG1-luciferase reporter, luminescence, 16 h; DNA damage induced by 5-fluorouridine; Potency, µM (top dose mostly 46.1 µM), for the others: at the top dose activity change, negative = inhibition, hits mostly inhibitors; 2.3% of 330,000 active; note: % is set by controls: 0 for no effect and ±100 for the full control effect; nearly all actives have a fitted effect of over 55% in size
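Quantitative HTS, concentration-response format. 2,000 cells/well co-treated with 5-fluorouridine and compound, 16 hr in 5% CO2 at 37 °C; ONE-Glo luminescence read after 30 min.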
ELG1 genotoxic: qHTS screen for small molecules that induce genotoxicity in human embryonic kidney (HEK293T) cells expressing luciferase-tagged ELG1. HEK293T ELG1-luciferase reporter, luminescence, 16 h. Potency, µM (highest dose often 46 µM), for the others: at the top dose activity change, positive = activation, usual class: activators. 1.3% of 330,000 active. AID 504466, 2011; note: % of control where 0% means no effect; nearly all actives have a fitted effect of over 60% in size
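Reporter readout depends on ELG1 protein level, which increases with genetic stress. After 16 hr compound exposure at 37 °C, luciferase activity was quantified using ONE-Glo.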
NPC1 promoter act: qHTS Assay for NPC1 Promoter Activators; Huh7 NPC1 promoter luciferase reporter, 24 h; 2.4% of 320,000 active; Potency, µM (highest dose often 9.22 µM), for the others: at the highest dose activation, most hits filed as activators; note: % of control where 0% means no effect; nearly all actives have a fitted effect of over 60% in size
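Luminescence from an NPC1 promoter-driven luciferase reporter in stably transfected Huh7 cells was measured after 24 h compound treatment at 37 °C, followed by 10 min ambient incubation with luciferase detection reagent.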
Rab9 promoter act: qHTS Assay for Rab9 Promoter Activators; Potency, µM (titrated, usually from 9.22 µM), for inactives: at the highest dose activation, negative = inhibition, hits mostly activators; 2.8% of 320,000 active; Huh7 Rab9 promoter-luciferase reporter, luminescence, 24 h; note: % of control where 0% means no effect; nearly all actives have a fitted effect of over 60% in size
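Luciferase signal after 10 min detection reagent at ambient indicates Rab9 promoter upregulation; stably transfected Huh7 cells were treated 24 h with compound in DMSO at 37 °C, 5% CO2.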
The depositor's hits bear a star; ? = inconclusive; nt = no result shown; [ ] = remark or other dose. A selection: hits, their analogues and other compounds. The true share with any hit is near 9.2%. Calls come from the whole dose curve; as a rule, active = well fitted curve in the direction sought with a large enough effect; inconclusive = small, poorly fitted or top-dose-only effect, or another doubt; inactive = no such curve, though single readings can be large; an effect the other way counts as inactive or inconclusive. Potency is the fitted concentration of half-maximal effect.

SMILES	FLuc counter	SMN2 splice up	ELG1 DNA repair	ELG1 genotoxic	NPC1 promoter act	Rab9 promoter act
COc1ccc(OCCOC(=O)C(C)NS(=O)(=O)c2ccc(NC(C)=O)cc2)cc1 (configuration not stated)	0%	nt	?	-2%	-1%	0%
CNc1ncnc2c1ncn2[C@@H]1O[C@H](CO)[C@@H](O)[C@H]1O	-2%	5%	?	16µM*	-2%[46.1 µM]	-1%[46.1 µM]
O=c1[nH]cnc2nc(-c3ccccc3)c(-c3ccccc3)nc12	3%	-1%	11%	0%	-1%	-2%
CC(C)(C)c1cc[n+](C2=C([O-])c3ccccc3C(=O)/C2=N\S(=O)(=O)c2cccs2)cc1	?	nt	2.9µM*	-11%	-22%	-48%
CCOC(=O)c1ccc(N=Nc2c(C)c(C#N)c(O)[nH]c2=O)cc1	2.7µM*	50%	?	?	16%	4.5µM*
O=C(COc1ccc2oc(-c3ccco3)cc(=O)c2c1)N1CCCCC1	17µM*	3%	10%	-1%	3%	4%
Nc1cc(C(=O)OCC(=O)N2CCOCC2)ccc1Cl	?	nt	?	?	21%	?
COc1ccc(-c2cn3ccc4ccccc4c3n2)cc1	0.95µM*	3.2µM*	?	1.2µM*	?	?
COc1ccccc1-c1noc(-c2ccccc2C(=O)Nc2cccnc2)n1	15µM*	24%	-13%	-5%	-4%	-3%
CC1CC(C)CN(S(=O)(=O)c2cccc3cccnc23)C1 (configuration not stated)	-12%	-28%	-3%	-6%	-1%	1%
CC1=CC2=NC(=O)/C(=C\c3cccn3CCOc3cc(C)cc(C)c3)C(=N)N2O1	0%	18%	21µM*	-3%	0%	-2%
Cc1ccc(-c2nn(Cc3ccccc3)cc2C(=O)N2CCN(c3ccccn3)CC2)cc1	3%	nt	?	2%	1%	-7%
FC(F)(F)c1cnc(-c2cnc(-c3ccccn3)nc2)c(Cl)c1	11µM*	11µM*	?	2%	?	0.71µM*
Clc1ccc(-c2cc(CN3CCOCC3)no2)cc1	12µM*	nt	?	?	1.6µM*	0.89µM*
C/C(=N\NC(=O)C(O)c1ccccc1)c1cccnc1 (configuration not stated)	1%	nt	7%	5%	7%	2%
Cc1ccc(CN2C(=O)C(C)Nc3ncnc(N4CCN(c5ccccn5)CC4)c32)cc1 (configuration not stated)	1%	nt	?	-2%	0%	-5%
CSc1ccc(/C=C(\NC(=O)c2ccccc2)C(=O)NCCN2CCOCC2)cc1	4%	nt	3%	-6%	4%	-7%
Cc1ccc(-c2nc(CS(=O)(=O)CC(=O)Nc3ccc(Br)cc3F)c(C)o2)cc1	-3%	-1%	nt	nt	nt	nt
Cc1cc(N/N=C/c2cccc(Br)c2)nc2ccccc12	4.8µM*	13µM*	?	?	3.2µM*	?
Cc1ccc(-c2cc(C(=O)NCc3ccccn3)no2)cc1	17µM*	28µM*	?	13µM*	?	?
COc1ccccc1CNC(=O)COC(=O)CCC(=O)c1cccs1	3%	-22%	2%	-1%	2%	-9%
Fc1cccc(Cl)c1CN1CCN(c2nc3ccccc3s2)CC1	5.4µM*	nt	?	15µM*	2.5µM*	2.5µM*
COc1cc(OC)c(NC(=O)Cn2nc(C)n3cccc3c2=O)cc1Cl	-1%	nt	nt	nt	nt	nt
Cc1ccc(C)c(-n2[nH]c3c4c(ccc3c2=O)C(=O)c2ccccc2C4=O)c1	15µM*	-21%	-5%	-7%	1%	7%
CC(C)CN(C(=O)C1CCC1)c1c(N)n(Cc2ccccc2)c(=O)[nH]c1=O	nt	nt	23%	1%	nt	nt
O=C(c1cc(Sc2cccc(Cl)c2)nc2ccccc12)N1CCN(c2ccccn2)CC1	-13%	-66%	21µM*	-17%	-1%	-2%
O=C(COc1ccccc1)Nc1cccc(-c2nnc(-c3ccccc3)o2)c1	12µM*	?	-14%	-8%	?	28%
